GRIN3A LBD mod = modulators (binders) of human NR3A ligand-binding domain. AID 1259313. hit rate 2.5% among 340,000. Tm shift relative to glycine control, % at 25 µM. NR3A LBD differential scanning fluorimetry, Tm shift; 0% = protein alone, 100% = glycine-bound protein;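 active means melting temperature shift of at least 10% of the positive control shift, at one fixed dose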
FAS TE block = blocks the thioesterase domain of human fatty acid synthase. P49327. recombinant FAS-TE, OMFH fluorogenic substrate, fluorescence endpoint. inhibition, % at 15 µM. AID 602261. hit rate 0.67% among 360,000;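 active means compounds whose normalised, plate-corrected inhibition of enzyme fluorescence in the single-dose primary screen is 50% or more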;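 further: 0% = DMSO with enzyme and 100% = substrate without enzyme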
MPTP block = inhibitors of mitochondrial permeability transition pore; isolated mouse mitochondria, Ca2+ swelling absorbance, 30 min; inhibition, % at 10 µM; hit rate 1.4% among 360,000;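 active means inhibition of 50% or more, scaled per plate between neutral and stimulator controls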;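 further: 0% = DMSO wells given calcium and 100% = 1 mM EGTA wells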
MIN6 prolif = induces beta-cell replication in MIN6 cells; MIN6 cells proliferation, ATPlite luminescence, 48 h; cells starved in 0.2% serum; 100% = growth in 10% serum; proliferation, % at 10 µM; hit rate 0.29% among 330,000; AID 2380;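 active means compounds whose signal lies at least 3.5 SD above the mean of all wells on their plate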;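 further: 0% = DMSO-treated cells in low-serum medium and 100% = 10% serum control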
pCIP destab = p/CIP protein destabilization; AID 1984; decrease of EGFP signal, % at 10 µM; F442A p/CIP-EGFP cells, EGFP fluorescence, 16 h; Q05BA5; hit rate 0.01% among 290,000;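 active means EGFP signal decrease of at least 30% at 10 µM or well 3 SD below plate mean, unless failing retest; inactive means the rest, including hits failing retest or dose response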
FAS-TE inh conf = FAS thioesterase (human) inhibition, confirmation; shares compounds with FAS TE block; recombinant FAS-TE, OMFH fluorogenic substrate, fluorescence; inhibition, % at 15 µM; AID 624325; hit rate 45% among 2,300;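 active means compounds inhibiting the enzyme by at least 50% at 15 µM in any one of the replicates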;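 further: 0% = enzyme with DMSO only and 100% = wells lacking enzyme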
Active calls of the source: *; . = no result given. Only some compounds are listed: those with a hit (about 4.1% of all), similar ones and a draw of the others.

SMILES	GRIN3A LBD mod	FAS TE block	MPTP block	MIN6 prolif	pCIP destab	FAS-TE inh conf
CCNc1nc(Oc2ccc(=O)n(C)n2)nc(N2CCOCC2)n1	0.9	-3.7	1.1	-0.3	-8.1	.
COc1cccc(S(=O)(=O)N(C)C[C@@H]2OCc3cn(nn3)CCCC(=O)N([C@H](C)CO)C[C@H]2C)c1	.	-9.1	-1.2	.	.	.
COc1ccc(N2CCN(C(=O)COC(=O)c3oc4ccccc4c3C)CC2)cc1	0.3	23.3	-3.4	0.3	.	.
O=C1c2ccc(-c3ccc(F)cc3OCc3ccccc3)cc2S(=O)(=O)c2cccc(C(=O)N3CCCC3)c21	-7.1	61.7*	-0.1	-5.8	.	-1.2
C/C(=N/NC(=O)c1ccccn1)c1c[nH]c2ccccc12	4.0	-3.1	2.5	-3.6	2.3	.
Cc1ccc(Cn2c(SCC(=O)N3CC(=O)Nc4ccccc43)nc3ccccc3c2=O)cc1	-4.2	52.7*	1.5	-1.4	-3.0	22.6
O=C1CN(C(=O)CSc2nc3cc(Cl)ccc3c(=O)n2Cc2ccccc2)c2ccccc2N1	-0.3	76.2*	3.8	-4.7	-21.7	20.3
O=C(NCCCN1CCCC1=O)Nc1cc(Cl)ccc1Cl	2.3	-3.0	-0.5	6.1	-4.6	.
CSc1ccc(/C=N/N2CCN(C)CC2)cc1	1.1	-3.9	-0.5	-1.9	12.1	.
CCCCNC(=O)C1(C)CCC(=O)N1CCc1c[nH]c2ccccc12 (stereo not given)	.	-7.6	-0.1	.	.	.
Cc1ccc(C(=O)CN(CCC(=O)O)S(=O)(=O)c2ccc([N+](=O)[O-])cc2)cc1	-0.6	62.4*	-0.8	-2.0	.	78.6*
CC(C)(C)c1ccc(C(=O)N2CCC2(C)C(=O)NS(=O)(=O)c2ccc(C#N)cc2)cc1 (stereo not given)	.	53.3*	-0.5	.	.	65.2*
CCCC(C)C(=O)Nc1cc([N+](=O)[O-])ccc1Cl (stereo not given)	-0.5	51.9*	-0.4	-1.0	-14.3	64.4*
C#CCN(C[C@H]1[C@H](OC(=O)Nc2cccs2)[C@H](OC(=O)Nc2cccs2)C[C@H]2C(=O)N(c3ccccc3)C(=O)[C@@H]12)S(=O)(=O)c1ccc(C)cc1	.	53.9*	0.7	.	.	16.4
Cn1ncc(N=Cc2ccccc2[N+](=O)[O-])c1C(N)=O	1.5	-4.9	0.1	1.0	-10.5	.
Cc1ccc2c(c1C)-c1c(ccc(C)c1C)C(=O)C2=O	4.0	61.1*	-3.2	.	.	56.0*
O=C(NCc1ccccc1)[C@@H]1CCCN1C(=O)[C@@H]1CCCN1C(=O)c1cccs1	.	-6.4	0.3	.	.	.
O=C1NC[C@@H](CCCCN2C[C@H](Cc3ccc(O)cc3)N(Cc3ccccc3)C(=O)C2=O)N(CC2CCCCC2)C1=O	.	-0.5	-2.4	.	.	.
COc1ccc2[nH]c3c(c2c1)CCN1C(=O)C(CC(=O)NCCc2ccccn2)C[C@H](C(=O)N2CCOCC2)[C@@]31CCC1CCCC1 (stereo not given in full)	0.2	61.4*	-0.5	.	.	45.6*
C(=N\Nc1nc2ccccc2[nH]1)/c1ccccn1	-4.2	-8.3	-1.6	.	4.9	.
Cc1cc2ncn(/N=C/c3ccc(-c4ccccc4)o3)c2cc1C	-3.3	50.2*	2.9	-6.2	-8.8	47.1
COC(=O)[C@]12CCCCC=C1N(Cc1ccccc1)C(=O)[C@H](CC(=O)NCCC(C)C)C2	.	0.1	0.1	.	.	.
COC(=O)[C@]1(Cc2ccccc2)N[C@H](CN(C)C(=O)Nc2ccc(C(F)(F)F)cc2)[C@@H]2C(=O)N(Cc3ccccc3)C(=O)[C@@H]21	-9.2	62.9*	0.0	-4.9	.	34.7
COC(=O)c1sccc1-n1cc2c(c1-c1ccccc1)c(=O)n(C)c(=O)n2C	.	-4.5	-1.7	.	.	.
O=C(Nc1cccc(O)c1)c1ccc(C(F)(F)F)cc1	-1.3	-0.6	1.2	-3.3	-11.5	.
SMILES	GRIN3A LBD mod	FAS TE block	MPTP block	MIN6 prolif	pCIP destab	FAS-TE inh conf
N/C(=N\OC(=O)c1ccccc1)C(Cc1ccccc1)C(=O)NOC(=O)c1ccccc1 (stereo not given)	0.8	-4.3	2.0	.	.	.
Cc1ccc(CN(C(=O)c2ccccc2[N+](=O)[O-])C2CCS(=O)(=O)C2)o1 (stereo not given)	0.5	-6.1	-0.2	4.6	-8.2	.
CNC(=S)N(Cc1ccc(OC)cc1)C1CC(=O)N(c2ccc(Cl)cc2)C1=O (stereo not given)	32.3*	62.5*	1.2	-2.3	25.4	69.8*
CCN(CC)C(=O)c1cccc(-c2csc(C(NC(C)=O)c3ccc(F)c(F)c3)n2)c1 (stereo not given)	.	-0.3	0.3	.	.	.
O=c1[nH]c(CN2CCN(S(=O)(=O)c3cccs3)CC2)nc2c(Br)cc(Br)cc12	5.3	55.1*	-1.5	-5.6	19.8	38.2*
O=C(CC1C[C@H](C(=O)N2CCOCC2)[C@@]2(CCC3CCCC3)c3[nH]c4ccccc4c3CCN2C1=O)NCCN1CCOCC1 (stereo not given in full)	-3.1	76.2*	1.8	0.8	.	87.4*
O=[N+]([O-])c1ccc(Oc2ncccn2)cc1	-1.8	-5.9	-1.3	-1.4	.	.
O=C(CSc1nc2ccccc2c(=O)n1-c1ccc(F)c(Cl)c1)Nc1cccc(S(=O)(=O)N2CCOCC2)c1	4.8	78.5*	0.9	0.0	-11.6	24.5
CC1CCN(S(=O)(=O)c2ccc(NC(=O)N3c4ccccc4Sc4ccccc43)cc2)CC1	2.1	61.9*	2.9	-0.6	-10.6	15.4
O=C([C@H]1O[C@@H](n2ccc(=O)[nH]c2=O)[C@H](O)[C@@H]1O)N(CCC1=CCCCC1)CC1CC1	.	-9.2	-1.8	.	.	.
COC(=O)c1ccccc1NC(=O)CCCOc1cc(=O)n(C)c2ccccc12	.	-4.3	-1.7	.	.	.
O=C(C[C@H]1C[C@H](C(=O)N2CCOCC2)[C@@]2(CCC3CCCC3)c3[nH]c4ccc(Cl)cc4c3CCN2C1=O)NCCCn1ccnc1	0.2	54.6*	-2.9	.	.	23.3
Cn1cccc1CNC(=S)Nc1cc(F)cc(F)c1	-1.1	-3.2	2.0	1.1	14.1	.
CC1CCc2c(sc3nc(CN4CCN(S(=O)(=O)c5ccccc5[N+](=O)[O-])CC4)[nH]c(=O)c23)C1 (stereo not given)	2.4	90.6*	-0.8	0.0	-6.5	50.3*
O=C(NCc1ccc(C(F)(F)F)cc1)C1CC(c2ccc(C(F)(F)F)cc2)=NO1 (stereo not given)	-5.7	16.9	26.8	-5.8	.	.
Cc1ccccc1Nc1nc(=O)c2cc([N+](=O)[O-])ccc2s1	-2.1	18.0	3.7	-1.7	-9.1	.
COc1ccc(NC(=O)c2ccc3nc[nH]c3c2)cc1	5.0	-3.9	-0.2	-3.2	-10.2	.
